Assay [1] is described as follows: optical density shifts of acrAB sulA E. coli – strain DRC41, OD650, 48 h, E. coli filamentation inducer project, primary screen (AID 1152).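 Note: E. coli MC1000 strain DRC41 lacking acrAB efflux pump and sulA.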 The conditions noted are these: higher = more signal, called active from +8 up or from −8 down.
A short description of assay [2]: probe aLefty1 binding on compound microarray – biochemical, small-molecule microarray, 635/667 nm fluorescence, primary screen (AID 1153).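 Note: score merges spot fluorescence with signal-to-noise ratio from the scanned slide images.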 The conditions noted are these: higher = more signal.
Assay [3] can be described thus: plasmodial surface anion channel blockers, osmotic lysis – cell-based, P. falciparum Indochina, OD700, 1 h, primary screen (AID 1154). The conditions noted are these: P. falciparum Indochina infected RBC osmotic lysis, higher = more signal, called active from +8 up or from −8 down.
A short description of assay [4]: plasmodial surface anion channel blockers, osmotic lysis – cell-based, P. falciparum Indochina, OD700, 2 h, primary screen (AID 1155).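 Note: lysis reports solute entry through the parasite surface anion channel PSAC.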 The conditions noted are these: P. falciparum Indochina infected erythrocytes, higher = more signal, called active from +8 up or from −8 down.
A short description of assay [5]: changes in parasitized red cell lysis, either direction – P. falciparum Indochina, OD700, 3 h, PSAC antagonist project, primary screen (AID 1156). The conditions noted are these: P. falciparum-infected erythrocytes, osmotic lysis, higher = more signal, called active from +8 up or from −8 down.
Assay [6] is described as follows: plasmodial surface anion channel blockers, osmotic lysis – cell-based, P. falciparum Indochina, OD700, 18 h, primary screen (AID 1157). The conditions noted are these: P. falciparum Indochina infected erythrocytes, osmotic lysis OD700, 18 h; higher = more signal, called active from +8 up or from −8 down.
A short description of assay [7]: S6 kinase pathway phospho-S6 level changes – cell-based, A549, cytoblot, luminescence, serum-stimulated, primary screen (AID 1158).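 Note: serum-stimulated A549 lung adenocarcinoma cells; signal is phosphorylated S6 detected by cytoblot immunostaining with HRP secondary.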 The conditions noted are these: 5 h, higher = more signal.
Assay [8] deals with NADPH oxidase 2 (Homo sapiens) (UniProt P04839). The assay can be described thus: compounds shifting NOX2 Amplex Red fluorescence – cell-based, HEK293-NOX2, PMA-stimulated, NOX inhibitor project, primary screen (AID 1159). Note: test concentration not given here. The conditions noted are these: 45 min, higher = more signal, called active from +8 up or from −8 down.
Sequence of NADPH oxidase 2 (Homo sapiens) (P04839 whole entry, looked up): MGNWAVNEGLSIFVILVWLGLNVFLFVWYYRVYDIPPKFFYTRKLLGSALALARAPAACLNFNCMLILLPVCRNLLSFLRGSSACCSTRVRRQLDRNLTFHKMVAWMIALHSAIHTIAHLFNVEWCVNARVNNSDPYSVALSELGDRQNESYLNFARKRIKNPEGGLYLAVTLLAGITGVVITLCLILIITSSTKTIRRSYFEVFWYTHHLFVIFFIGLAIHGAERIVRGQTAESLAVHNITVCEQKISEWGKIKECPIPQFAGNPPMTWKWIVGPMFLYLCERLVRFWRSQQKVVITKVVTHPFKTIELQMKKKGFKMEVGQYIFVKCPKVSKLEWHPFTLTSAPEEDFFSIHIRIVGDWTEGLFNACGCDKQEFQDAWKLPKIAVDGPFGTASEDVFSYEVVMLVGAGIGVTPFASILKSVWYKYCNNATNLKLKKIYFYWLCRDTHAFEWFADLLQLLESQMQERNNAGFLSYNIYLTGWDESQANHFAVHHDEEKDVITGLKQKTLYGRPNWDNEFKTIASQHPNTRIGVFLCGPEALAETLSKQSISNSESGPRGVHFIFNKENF
Assay [9] addresses NADPH oxidase 4 (Homo sapiens) (UniProt Q9NPH5). Put plainly: compounds shifting NOX4 Amplex Red fluorescence – cell-based, HEK293-NOX4, tetracycline-induced, NOX inhibitor project, primary screen (AID 1160). The conditions noted are these: HEK293-NOX4, Amplex Red H2O2 fluorescence, 45 min; higher = more signal, called active from +8 up or from −8 down.
Assay [10] concerns the target NADPH oxidase 5 (Homo sapiens) (UniProt Q96PH1). The assay can be described thus: compounds shifting NOX5 Amplex Red fluorescence – cell-based, HEK293-NOX5, NOX inhibitor project, primary screen (AID 1161). The conditions noted are these: HEK293-NOX5, ionomycin, 45 min, higher = more signal.
The nature of assay [11]: compound effects on lung adenocarcinoma cell viability – A549, calcein-AM fluorescence, 48 h, basal, profiling panel (AID 1162). Note: test concentration not given here. The conditions noted are these: higher = more signal.
The nature of assay [12]: compound effects on differentiated 3T3-L1 adipocyte viability – cell-based, 3T3-L1 adipocytes, calcein-AM fluorescence, 48 h, basal, profiling panel (AID 1163). Note: test concentration not given here. The conditions noted are these: 3T3-L1 adipocytes viability, higher = more signal.
Assay [13] in a line: compound effects on hepatocellular carcinoma cell viability – HepG2, calcein-AM fluorescence, 48 h, basal, profiling panel (AID 1164). Note: test concentration not given here. The conditions noted are these: higher = more signal.
Assay [14] can be described thus: compound effects on multiple myeloma cell viability – MM1S, calcein-AM fluorescence, 48 h, basal, profiling panel (AID 1165). Note: test concentration not given here. The conditions noted are these: higher = more signal.
A short description of assay [15]: calcein-AM signal in unstimulated myeloma cells – cell-based, calcein-AM fluorescence, 48 h, PK04 Diversity Set, profiling panel (AID 1166).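 Note: cells grown under basal conditions without added stimulus; test concentration not given here.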 The conditions noted are these: RPMI8226 myeloma viability, higher = more signal.
A short description of assay [16]: JC-1 mitochondrial signal, unstimulated HepG2 cells – cell-based, JC-1 fluorescence, 24 h, 100 nL compound, profiling panel (AID 1167). Note: test concentration not given here. The conditions noted are these: HepG2 mitochondrial potential, higher = more signal.
Assay [17] is described as follows: JC-1 mitochondrial signal, unstimulated adipocytes – cell-based, JC-1 fluorescence, 3T3-L1 adipocytes, 24 h, 100 nL compound, profiling panel (AID 1168). Note: test concentration not given here. The conditions noted are these: JC-1 mitochondrial fluorescence, higher = more signal, called active from +8 up or from −8 down.
Assay [18] can be described thus: JC-1 mitochondrial signal, unstimulated myeloma cells – cell-based, JC-1 fluorescence, RPMI8226, 24 h, 100 nL compound, profiling panel (AID 1169). Note: test concentration not given here. The conditions noted are these: JC-1 mitochondrial potential fluorescence, higher = more signal.
Assay [19] can be described thus: JC-1 mitochondrial signal, unstimulated MM1S myeloma – cell-based, JC-1 fluorescence, 24 h, 100 nL compound, profiling panel (AID 1170). Note: test concentration not given here. The conditions noted are these: MM1S mitochondrial potential, higher = more signal.
The nature of assay [20]: resazurin metabolic signal in A549 cells – cell-based, resazurin fluorescence, 24 h, PK04 Diversity Set, profiling panel (AID 1171). Note: test concentration not given here. The conditions noted are these: A549 viability, higher = more signal, called active from +8 up or from −8 down. On the technique in general: Resazurin is reduced to fluorescent resorufin, in cell work by metabolically active cells.

Activity calls are given as the source filed them.

Sequence of NADPH oxidase 4 (Homo sapiens) (Q9NPH5 whole entry, looked up): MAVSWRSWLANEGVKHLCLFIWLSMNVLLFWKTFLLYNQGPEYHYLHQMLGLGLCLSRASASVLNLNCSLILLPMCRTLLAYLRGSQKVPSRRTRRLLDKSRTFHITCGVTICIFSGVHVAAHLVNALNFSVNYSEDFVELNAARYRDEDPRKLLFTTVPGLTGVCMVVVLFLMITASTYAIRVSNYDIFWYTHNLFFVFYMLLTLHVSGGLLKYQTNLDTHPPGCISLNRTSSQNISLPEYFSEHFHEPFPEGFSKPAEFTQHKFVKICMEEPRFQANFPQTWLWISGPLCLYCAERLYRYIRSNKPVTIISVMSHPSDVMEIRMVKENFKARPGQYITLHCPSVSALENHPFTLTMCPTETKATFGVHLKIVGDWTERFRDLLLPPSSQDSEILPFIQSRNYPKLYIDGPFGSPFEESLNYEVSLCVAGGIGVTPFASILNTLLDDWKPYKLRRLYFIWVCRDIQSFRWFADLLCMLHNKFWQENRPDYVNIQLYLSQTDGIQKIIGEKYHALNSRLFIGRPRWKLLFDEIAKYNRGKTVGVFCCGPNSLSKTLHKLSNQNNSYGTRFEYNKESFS
Sequence of NADPH oxidase 5 (Homo sapiens) (Q96PH1 whole entry, looked up): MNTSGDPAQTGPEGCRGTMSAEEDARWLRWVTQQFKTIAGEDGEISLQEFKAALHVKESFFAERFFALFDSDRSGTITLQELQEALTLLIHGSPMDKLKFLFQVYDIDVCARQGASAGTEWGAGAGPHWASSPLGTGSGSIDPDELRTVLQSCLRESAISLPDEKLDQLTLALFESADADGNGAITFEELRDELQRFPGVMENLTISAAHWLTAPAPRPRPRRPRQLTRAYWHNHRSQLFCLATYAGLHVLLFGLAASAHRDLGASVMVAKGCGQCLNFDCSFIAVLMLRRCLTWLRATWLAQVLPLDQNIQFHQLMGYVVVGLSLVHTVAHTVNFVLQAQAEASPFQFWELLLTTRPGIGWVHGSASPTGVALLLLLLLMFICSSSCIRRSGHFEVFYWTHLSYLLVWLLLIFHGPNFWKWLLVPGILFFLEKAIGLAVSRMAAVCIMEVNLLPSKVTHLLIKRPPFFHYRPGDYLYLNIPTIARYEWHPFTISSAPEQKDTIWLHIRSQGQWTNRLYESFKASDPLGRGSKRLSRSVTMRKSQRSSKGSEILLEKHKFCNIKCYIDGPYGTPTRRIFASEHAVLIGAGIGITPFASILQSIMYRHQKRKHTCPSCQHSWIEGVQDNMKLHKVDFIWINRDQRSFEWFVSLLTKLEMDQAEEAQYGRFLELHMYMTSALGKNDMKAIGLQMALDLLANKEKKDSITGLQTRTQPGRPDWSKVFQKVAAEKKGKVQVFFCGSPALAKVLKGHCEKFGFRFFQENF

In the case of `C=CCC(OC(C)=O)[C@@H]1[C@@H](N(Cc2cc3ccccc3o2)C(=O)c2cccc3ccccc23)c2cc(OCCCO)ccc2N1C(=O)c1ccc2ccccc2c1` (stereo not given in full), the z-score in [1] was -0.546 (inactive); in assay [3] it was 0.92 (inactive); in [4] it was 0.0881 (inactive); in assay [5] it was 0.547 (inactive); in assay [6], 0.286 (inactive); in [7], 0.552. The z-score in [8] was -0.764 (inactive); in assay [9], -0.797 (inactive); in assay [10] it was -2.19; in assay [11], 0.668; in assay [12], 0.935; in assay [13] it was 0.0108. Also, the z-score in assay [14] was 0.364; in assay [15], -1.98; in [16] it was 1.93; in [17] it was -1.18 (inactive); in assay [18], -0.276; in assay [19], -0.42. Moreover, in assay [20], the z-score was -1.55 (inactive). The same molecule returned a composite z-score in [2] of 0.0931.
Consider `C=C(COC)C(=O)CC[C@@H](OC(C)=O)c1ccc(OCCO)cc1`, for which the z-score in [1] is -0.297 (inactive); in assay [3], 2.52 (inactive); in assay [4] it was 0.27 (inactive); in [5] it was 0.133 (inactive); in assay [6], 0.0871 (inactive); in assay [7] it was 0.239. The z-score is -0.352 (inactive) in assay [8]; -0.885 (inactive) in assay [9]; -0.112 in [10]; 0.453 in assay [11]; 0.327 in assay [12]; -0.446 in [13]. Besides, the z-score in assay [14] is -3.18; in [15], -0.311; in [16], -1.28; in assay [17] it was -0.979 (inactive); in [18], -0.652; in [19] it was -0.655. In assay [20], the z-score was -0.412 (inactive). The composite z-score in [2] is -0.007.
For `COc1ccccc1CN1C(=O)c2ccccc2[C@@H](C(=O)NCCCN(C)C)[C@@H]1c1ccc(CO)cc1`, the z-score in assay [1] was 1.21 (inactive); in assay [3] it was 2.02 (inactive); in assay [4] it was -0.141 (inactive); in [5] it was 0.445 (inactive); in [6], -0.583 (inactive); in assay [7] it was 0.506. For the same molecule, the z-score in assay [8] was 0.676 (inactive); in [9], -0.436 (inactive); in assay [10] it was -2.04; in [11] it was 1.29; in assay [12] it was 0.608; in assay [13], 1.07. Also, the z-score in [14] is 0.376; in assay [15] it was 0.0552; in assay [16], 3.31; in assay [17], 0.629 (inactive); in assay [18], 0.262; in assay [19] it was 0.325. The z-score in assay [20] is 0.997 (inactive). Moreover, the composite z-score in assay [2] is -0.552.
As to `[N-]=[N+]=NCc1ccccc1C[C@]1(C(=O)O)COC(c2ccc(OCCCO)cc2)=N1`, the z-score in [1] is 0.0626 (inactive); in assay [3] it was 5.11 (inactive); in assay [4] it was 0.179 (inactive); in assay [5], 1.56 (inactive); in [6] it was -0.315 (inactive); in [7], 0.49. Also, the z-score in [8] is 0.0988 (inactive); in assay [9] it was 1.27 (inactive); in assay [10] it was 0.641; in assay [11] it was 0.608; in assay [12], -0.379; in [13] it was 0.383. Also, the z-score was -0.175 in [14]; 0.345 in [15]; -0.578 in assay [16]; -0.634 (inactive) in [17]; -0.285 in [18]; -0.261 in [19]. Further, the z-score in assay [20] was 0.0946 (inactive). In addition, in assay [2], the composite z-score was found to be 0.118.
Turning to `COCCCNC(=O)[C@@]1(Sc2ccc(C)cc2)CC(=O)N(C2CCCCC2)[C@@H]1c1ccc(CO)cc1I`, the z-score in [1] was -0.251 (inactive); in [3], 4.53 (inactive); in assay [4] it was 0.678 (inactive); in assay [5], 0.0232 (inactive); in assay [6], 0.5 (inactive); in [7], -0.0285. The z-score in assay [8] was 0.625 (inactive); in assay [9], -0.102 (inactive); in assay [10], 1.43; in assay [11] it was 0.564; in assay [12], -0.363; in [13] it was 0.0565. Further, the z-score in assay [14] was -2.54; in assay [15], -2.33; in [16], 0.634; in assay [17] it was -0.201 (inactive); in assay [18], -0.126; in assay [19], -1.24. Besides, the z-score in [20] is 0.804 (inactive). In assay [2], this molecule gave a composite z-score of -0.649.
For the molecule `COCCOC(=O)N1C(=O)[C@@]2(c3cc(C#CCC(C(=O)OC)C(=O)OC)ccc31)[C@H](C(=O)N1CCc3cc(OC)c(OC)cc3C1)[C@H]1C(=O)O[C@H](c3ccccc3)[C@H](c3ccccc3)N1[C@@H]2c1ccc(O)cc1`, the z-score is -0.0961 (inactive) in assay [1]; 0.577 (inactive) in [3]; 0.524 (inactive) in assay [4]; -0.5 (inactive) in assay [5]; 0.0513 (inactive) in [6]; -0.111 in assay [7]. The z-score in assay [8] is 1.91 (inactive); in assay [9] it was 0.862 (inactive); in [10], 0.912; in [11] it was 0.373; in assay [12], 0.643; in assay [13] it was 0.391. Moreover, the z-score in [14] is -0.422; in [15], -1.54; in [16] it was 0.448; in assay [17] it was -0.216 (inactive); in assay [18], 0.109; in assay [19] it was 0.516. Also, the z-score in assay [20] was 0.0392 (inactive). Also, the composite z-score in assay [2] was found to be 0.191.

The values above are taken from PubChem BioAssay.
